Assay results from PubChem BioAssay (NCATS).
Inconclusive results are not listed. Calls of active or inactive are those of the source. Unless noted, calls follow the shape of the full dose curve.

Tests used:
[1] = qHTS assay for small molecule agonists of retinoid X receptor alpha signaling (AID 588544); conditions: HEK293T RXRa-UAS-bla, beta-lactamase reporter, 18 h; 530 nm emission;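 as to activation: 0% = DMSO basal wells and 100% = reference agonist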
[2] = target: Retinoic acid receptor RXR-alpha (Homo sapiens) (UniProt P19793); assay: as above; conditions: HEK293T RXRa-UAS-bla, beta-lactamase reporter, 18 h; series mostly up to 76.7 µM
[3] = target: Thyroid hormone receptor beta (Homo sapiens) (UniProt P10828); assay: qHTS assay for small molecule agonists of thyroid hormone receptor beta signaling (AID 588545); conditions: TR-UAS-bla GripTite HEK 293, beta-lactamase ratio, agonist mode, 18 h, percent of T3 response, DMSO as zero; series mostly up to 76.7 µM;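 also: 0% = DMSO only and 100% = 10 nM T3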
Outline: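 TR-UAS-bla-GripTite HEK 293 cells in medium with 2% charcoal/dextran FBS, 0.1 mM NEAA and 1 mM sodium pyruvate were treated with titrated compounds for 18 hrs at 37 C. Beta-lactamase reporter was read with CCF4 dye (ex 405, em 460/530 nm); EC50 from Hill fits.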

[4] = qHTS assay for small molecule antagonists of retinoid X receptor alpha signaling (AID 588546; active = well fitted inhibition curve with a large enough effect in the signal ratio, with a control signal flat, not every such curve was filed as active; the % refers to the signal ratio;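 also: cells stimulated with 9-cis-retinoic acid as agonist; % is scaled to controls: 0 for no effect and ±100 for the full control effect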); conditions: HEK293T RXRa-UAS-bla, beta-lactamase ratio, antagonist mode; measured here: W530 green channel, cytotoxicity proxy
Outline: (§1)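 Beta-lactamase reporter inhibition, read as CCF4 fluorescence ratio (ex 405, em 460/530 nm) after 2 h at RT. HEK293T UAS-bla cells, 2500/well, were stimulated with 9-cis-RA at 500 or 100 nM final alongside test compound for 18 h at 37 C.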

[5] = target: Retinoic acid receptor RXR-alpha (Homo sapiens) (UniProt P19793); assay: as above; conditions: HEK293T RXRa-UAS-bla, beta-lactamase ratio, antagonist mode
Outline: as §1

[6] = target: Thyroid hormone receptor beta (Homo sapiens) (UniProt P10828); assay: qHTS assay for small molecule antagonists of thyroid hormone receptor beta signaling (AID 588547; active = well fitted inhibition curve with a large enough effect in the signal ratio, with a control signal flat, not every such curve was filed as active; the % refers to the signal ratio;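 also: cells stimulated with 0.4 nM T3 agonist during compound exposure; % is scaled to controls: 0 for no effect and ±100 for the full control effect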); conditions: TR-UAS-bla HEK293, beta-lactamase ratio, antagonist mode, 18 h
Outline: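 TR-UAS-bla GripTite HEK293 cells in 2% charcoal/dextran FBS medium were preincubated 4 h at 37 C, given compound (0.59 nM to 92 uM) plus 0.4 nM T3 (final) for 18 h, then CCF4 for 2 h at RT; Hill fit gave IC50.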

[7] = qHTS assay for small molecule agonists of the antioxidant response element (ARE) signaling pathway (AID 651741; active = well fitted activation curve with a large enough effect in the signal ratio; the % refers to the signal ratio; also: % of control where 0% means no effect); conditions: HepG2 ARE-bla reporter, beta-lactamase FRET ratio, 16 h; series mostly up to 96 µM
Outline: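 Reporter: beta-lactamase under ARE, stably in HepG2. Exposure: 16 h, 37 C, compounds delivered in DMSO by pin tool after 5 h cell preincubation. Readout: FRET substrate fluorescence after 2 h at RT.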

[8] = qHTS assay for small molecule activators of the p53 signaling pathway (AID 651743; active = well fitted activation curve with a large enough effect in the signal ratio, not every such curve was filed as active; the % refers to the signal ratio; also: % of control where 0% means no effect); conditions: HCT-116 p53RE-bla, beta-lactamase FRET ratio, 16 h; stronger effect = higher value
Outline: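 Agonist-mode quantitative HTS in HCT-116 cells carrying a p53-response-element beta-lactamase reporter; 16 h compound treatment at 37 C, then FRET substrate loading for 2 h at room temperature and fluorescence read.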

[9] = qHTS assay for small molecule activators of the nuclear factor-kappa B (NF-kB) signaling pathway (AID 651749; active = well fitted activation curve with a large enough effect in the signal ratio; the % refers to the signal ratio; also: % of control where 0% means no effect); conditions: NF-kB-bla ME-180 cells, beta-lactamase FRET ratio, 16 h; stronger effect = higher value
Outline: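 Human ME-180 cervical cells with an NF-kB-bla construct; compounds added via 23 nL pin transfer, DMSO as vehicle; incubation 16 hr. Reporter activity measured by FRET disruption.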

[10] = qHTS assay for small molecule disruptors of the mitochondrial membrane potential - 1 hr assay (AID 651754); conditions: series mostly up to 92.2 µM; also: % is scaled to controls: 0 for no effect and ±100 for the full control effect; nearly all actives have a fitted effect of over 35% in size
Outline: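 Loss of mitochondrial potential shifts the cationic dye from red mitochondrial aggregates to green cytoplasmic monomers. Cells (HepG2) are treated with compound for 1 hr before a 30 min dye incubation at 37C.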

[11] = qHTS assay for small molecule disruptors of the mitochondrial membrane potential - 5 hr assay (AID 651755); conditions: JC-1-type ratio dye; series mostly up to 92.2 µM; also: % is scaled to controls: 0 for no effect and ±100 for the full control effect; nearly all actives have a fitted effect of over 40% in size
Outline: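 Seed HepG2 overnight, add compound, incubate 5 hr at 37C and 5% CO2, stain 30 min with Mito-MPS, then measure monomer (490/535 nm) and aggregate (540/590 nm) fluorescence.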

[12] = target: Tumor necrosis factor (Homo sapiens) (UniProt P01375); assay: qHTS assay to identify small molecules that stimulate Tumor Necrosis Factor-alpha (TNF-alpha) secretion (AID 651757; active = well fitted curve in the direction sought with a large enough effect in the signal ratio; the % refers to the signal ratio; also: 0% is about no effect); conditions: Human cells, HTRF 665/615 ratio; series mostly up to 92.2 µM
Outline: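 Human monocytic THP-1 cells are plated, treated with compound and held at 37 C for 17 hrs. Labeled anti-TNF-alpha antibody mixture is then added; after 3 hr at room temperature, TR-FRET signal reports secreted TNF-alpha.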

[13] = qHTS assay for environmental chemicals that activate the Aryl hydrocarbon Receptor (AhR) signaling pathway (AID 651777; active = well fitted curve in the direction sought with a large enough effect; an effect the other way counts as inactive or inconclusive; also: % of control where 0% means no effect; nearly all actives have a fitted effect of over 15% in size); conditions: 1A2-DRE human hepatoma cells, luciferase, 24 h; activation: stronger effect = higher value
Outline: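 Concentration–response screening used 1,200 1A2-DRE cells per well, 24 hr compound exposure (37 C, 5% CO2), and One-Glo luminescence as the AhR-driven CYP1A2 reporter signal.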

[14] = target: Peroxisome proliferator-activated receptor alpha (Homo sapiens) (UniProt Q07869); assay: qHTS assay for small molecule agonists of the peroxisome proliferator-activated receptor alpha (PPARalpha) signaling pathway (AID 651778; active = well fitted curve in the direction sought with a large enough effect; an effect the other way counts as inactive or inconclusive; also: % of control where 0% means no effect); conditions: PathHunter PPARalpha complementation, chemiluminescence, 6 h; stronger effect = higher value
Outline: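 Cells plated at 2,000/well and held overnight at 37 C, 5% CO2, then compound added by pin tool for 6 hr; after PathHunter detection reagent and 60 min at room temperature, chemiluminescence from enzyme complementation was read.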

[15] = target: Nuclear receptor ROR-gamma (Homo sapiens) (UniProt P51449); assay: qHTS assay for small molecule antagonists of the retinoid-related orphan receptor gamma (ROR-gamma) signaling pathway (AID 651802; active = well fitted curve in the direction sought with a large enough effect; an effect the other way counts as inactive or inconclusive;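 also: CHO cells with doxycycline-induced ROR-gamma expression; % is scaled to controls: 0 for no effect and ±100 for the full control effect; nearly all actives have a fitted effect of over 60% in size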); conditions: ROR-gamma antagonist cell reporter assay; series mostly up to 92.2 µM
Outline: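 Steps: cells dispensed; compound or DMSO transferred by pin tool; doxycycline added to induce the ROR response element-driven luciferase; plates held 16hr at 37C; ONE-Glo added and luminescence measured.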

[16] = qHTS assay for small molecule agonists of the antioxidant response element (ARE) signaling pathway measured by Nrf2-dependant transcriptional activity (AID 720636; active = well fitted curve in the direction sought with a large enough effect in the repeat runs; an effect the other way counts as inactive or inconclusive;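 also: HepG2 cells with an ARE-driven luciferase reporter; % of control where 0% means no effect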); conditions: ARE-luc HepG2, Nrf2 luciferase reporter, 16 h; series mostly up to 92.4 µM
Outline: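 Attachment 6 hr at 37 C, then compound versus DMSO vehicle for 16 hr in ARE-luc HepG2 cells (1% dialyzed FBS); luminescence recorded 30 min after ONE-Glo addition at room temperature.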

[17] = qHTS assay for small molecule antagonists of the retinoid-related orphan receptor gamma (ROR-gamma) signaling pathway - cell viability counter screen (AID 720652; active = well fitted curve in the direction sought with a large enough effect in the repeat runs; an effect the other way counts as inactive or inconclusive;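 also: CHO reporter cells with doxycycline-induced ROR-gamma expression; compound exposure lasted 16 hr before ATP read; % is scaled to controls: 0 for no effect and ±100 for the full control effect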); conditions: RORgamma reporter cell line viability counter screen; series mostly up to 92.2 µM
Outline: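 Steps: seed CHO cells bearing TET-inducible ROR and ROR response element-luciferase; rest 5 hr at 37 C; add compound, then doxycycline; incubate 16 hr; add CellTiter-Glo and read luminescence as ATP-based viability.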

[18] = qHTS assay for small molecule agonists of the antioxidant response element (ARE) signaling pathway measured by Nrf2-dependant transcriptional activity - cell viability counter screen (AID 720653; active = well fitted curve in the direction sought with a large enough effect in the repeat runs; an effect the other way counts as inactive or inconclusive; also: % is scaled to controls: 0 for no effect and ±100 for the full control effect); conditions: ARE-bla HepG2 viability, CellTiter-Glo ATP luminescence, 16 h; stronger effect = lower value
Outline: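 ARE-bla HepG2 cells (2,000/well) rested 5 hrs at 37C/5% CO2, then exposed to compounds in DMSO for 16 hrs. Viability was read in the same wells as intracellular ATP by luminescence, 30 min at room temperature after reagent addition.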

[19] = target: Voltage-gated inwardly rectifying potassium channel KCNH2 (Homo sapiens) (UniProt Q12809); assay: qHTS Assay for Small Molecule Inhibitors of the Human hERG Channel Activity (AID 588834; active = well fitted curve in the direction sought with a large enough effect; an effect the other way counts as inactive or inconclusive;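 also: top concentration of the series differs between compounds; % is scaled to controls: 0 for no effect and ±100 for the full control effect; lower thallium flux fluorescence means stronger hERG block; nearly all actives have a fitted effect of over 50% in size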); conditions: U2OS BacMam hERG, FluxOR thallium flux fluorescence; series mostly up to 92.2 µM
Outline: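 Step 1: BacMam hERG transduction of U2OS, 4 hrs RT. Step 2: overnight 37 °C, plate 2000 cells/well, 4 hr. Step 3: FluxOR load, compound 10 min, stimulate, read fluorescence.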

[20] = qHTS assay to identify small molecules that stimulate interleukin-8 (IL-8) secretion (AID 651758; active = well fitted activation curve with a large enough effect in the signal ratio; the % refers to the signal ratio; also: 0% is about no effect); conditions: HTRF ratio (665/615); series mostly up to 92.2 µM
Outline: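 Quantitative HTS in THP-1 monocytic cells at 2000 cells per well, with 16 hrs compound incubation at 37 C. IL-8 in the medium was then quantified by HTRF immunoassay, read after 1-3 hrs at room temperature.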

Sequence of Nuclear receptor ROR-gamma (Homo sapiens) (P51449 whole entry, looked up): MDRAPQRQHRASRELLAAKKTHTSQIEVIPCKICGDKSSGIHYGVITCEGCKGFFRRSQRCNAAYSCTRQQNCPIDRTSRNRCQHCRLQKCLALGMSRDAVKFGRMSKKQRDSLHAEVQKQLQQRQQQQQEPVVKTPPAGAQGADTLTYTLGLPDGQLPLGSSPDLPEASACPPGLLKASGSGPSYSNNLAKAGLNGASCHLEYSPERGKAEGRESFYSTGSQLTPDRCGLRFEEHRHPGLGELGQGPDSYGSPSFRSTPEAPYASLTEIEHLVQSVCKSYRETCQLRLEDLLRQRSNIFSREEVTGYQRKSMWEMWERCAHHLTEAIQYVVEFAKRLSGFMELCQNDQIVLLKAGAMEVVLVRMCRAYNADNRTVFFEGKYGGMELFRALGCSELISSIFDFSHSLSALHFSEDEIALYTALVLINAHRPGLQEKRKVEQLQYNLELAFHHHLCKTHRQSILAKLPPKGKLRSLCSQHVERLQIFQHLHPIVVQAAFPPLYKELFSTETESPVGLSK
Sequence of Retinoic acid receptor RXR-alpha (Homo sapiens) (P19793 whole entry, looked up): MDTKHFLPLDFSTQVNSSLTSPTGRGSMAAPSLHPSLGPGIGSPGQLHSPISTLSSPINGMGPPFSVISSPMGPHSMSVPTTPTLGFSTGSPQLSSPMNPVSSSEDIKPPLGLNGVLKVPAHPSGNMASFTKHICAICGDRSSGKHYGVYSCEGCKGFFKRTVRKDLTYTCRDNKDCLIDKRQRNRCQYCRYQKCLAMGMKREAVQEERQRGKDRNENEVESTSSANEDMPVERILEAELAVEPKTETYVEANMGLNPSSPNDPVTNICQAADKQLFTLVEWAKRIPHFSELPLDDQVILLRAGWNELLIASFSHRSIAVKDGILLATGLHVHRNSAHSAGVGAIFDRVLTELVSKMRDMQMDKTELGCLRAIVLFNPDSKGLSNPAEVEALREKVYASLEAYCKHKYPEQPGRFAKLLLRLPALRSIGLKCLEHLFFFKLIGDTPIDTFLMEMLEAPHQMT
Sequence of Tumor necrosis factor (Homo sapiens) (P01375 whole entry, looked up): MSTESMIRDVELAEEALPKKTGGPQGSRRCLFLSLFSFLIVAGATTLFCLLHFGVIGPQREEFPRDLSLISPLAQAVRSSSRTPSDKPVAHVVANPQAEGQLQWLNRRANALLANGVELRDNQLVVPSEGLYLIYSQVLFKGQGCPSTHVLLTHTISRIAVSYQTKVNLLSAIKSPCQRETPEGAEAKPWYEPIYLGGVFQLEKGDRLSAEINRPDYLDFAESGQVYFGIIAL
Sequence of Thyroid hormone receptor beta (Homo sapiens) (P10828 whole entry, looked up): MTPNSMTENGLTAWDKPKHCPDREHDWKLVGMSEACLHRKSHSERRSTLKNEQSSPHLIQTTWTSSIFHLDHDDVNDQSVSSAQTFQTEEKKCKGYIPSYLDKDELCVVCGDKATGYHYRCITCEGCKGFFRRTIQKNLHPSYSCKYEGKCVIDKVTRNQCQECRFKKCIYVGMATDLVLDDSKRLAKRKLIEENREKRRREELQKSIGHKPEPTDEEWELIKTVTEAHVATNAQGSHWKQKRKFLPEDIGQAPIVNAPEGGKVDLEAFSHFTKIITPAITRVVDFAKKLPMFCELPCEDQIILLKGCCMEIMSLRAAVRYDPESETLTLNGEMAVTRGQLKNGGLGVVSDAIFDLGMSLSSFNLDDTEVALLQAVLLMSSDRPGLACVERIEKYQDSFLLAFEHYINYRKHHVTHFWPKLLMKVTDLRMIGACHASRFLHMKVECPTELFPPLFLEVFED
Sequence of Peroxisome proliferator-activated receptor alpha (Homo sapiens) (Q07869 whole entry, looked up): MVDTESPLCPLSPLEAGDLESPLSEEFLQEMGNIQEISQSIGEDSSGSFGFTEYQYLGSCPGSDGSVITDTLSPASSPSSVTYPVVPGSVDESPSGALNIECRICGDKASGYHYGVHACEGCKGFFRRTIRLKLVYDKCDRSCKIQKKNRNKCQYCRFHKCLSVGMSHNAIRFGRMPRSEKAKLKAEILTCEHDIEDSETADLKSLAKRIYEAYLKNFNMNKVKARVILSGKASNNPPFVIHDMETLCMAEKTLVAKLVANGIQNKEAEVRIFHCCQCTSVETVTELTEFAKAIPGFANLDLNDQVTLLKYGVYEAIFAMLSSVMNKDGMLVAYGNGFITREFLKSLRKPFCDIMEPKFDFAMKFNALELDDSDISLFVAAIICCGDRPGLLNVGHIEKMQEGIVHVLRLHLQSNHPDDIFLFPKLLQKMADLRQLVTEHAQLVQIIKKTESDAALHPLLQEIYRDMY
Sequence of Voltage-gated inwardly rectifying potassium channel KCNH2 (Homo sapiens) (Q12809 whole entry, looked up): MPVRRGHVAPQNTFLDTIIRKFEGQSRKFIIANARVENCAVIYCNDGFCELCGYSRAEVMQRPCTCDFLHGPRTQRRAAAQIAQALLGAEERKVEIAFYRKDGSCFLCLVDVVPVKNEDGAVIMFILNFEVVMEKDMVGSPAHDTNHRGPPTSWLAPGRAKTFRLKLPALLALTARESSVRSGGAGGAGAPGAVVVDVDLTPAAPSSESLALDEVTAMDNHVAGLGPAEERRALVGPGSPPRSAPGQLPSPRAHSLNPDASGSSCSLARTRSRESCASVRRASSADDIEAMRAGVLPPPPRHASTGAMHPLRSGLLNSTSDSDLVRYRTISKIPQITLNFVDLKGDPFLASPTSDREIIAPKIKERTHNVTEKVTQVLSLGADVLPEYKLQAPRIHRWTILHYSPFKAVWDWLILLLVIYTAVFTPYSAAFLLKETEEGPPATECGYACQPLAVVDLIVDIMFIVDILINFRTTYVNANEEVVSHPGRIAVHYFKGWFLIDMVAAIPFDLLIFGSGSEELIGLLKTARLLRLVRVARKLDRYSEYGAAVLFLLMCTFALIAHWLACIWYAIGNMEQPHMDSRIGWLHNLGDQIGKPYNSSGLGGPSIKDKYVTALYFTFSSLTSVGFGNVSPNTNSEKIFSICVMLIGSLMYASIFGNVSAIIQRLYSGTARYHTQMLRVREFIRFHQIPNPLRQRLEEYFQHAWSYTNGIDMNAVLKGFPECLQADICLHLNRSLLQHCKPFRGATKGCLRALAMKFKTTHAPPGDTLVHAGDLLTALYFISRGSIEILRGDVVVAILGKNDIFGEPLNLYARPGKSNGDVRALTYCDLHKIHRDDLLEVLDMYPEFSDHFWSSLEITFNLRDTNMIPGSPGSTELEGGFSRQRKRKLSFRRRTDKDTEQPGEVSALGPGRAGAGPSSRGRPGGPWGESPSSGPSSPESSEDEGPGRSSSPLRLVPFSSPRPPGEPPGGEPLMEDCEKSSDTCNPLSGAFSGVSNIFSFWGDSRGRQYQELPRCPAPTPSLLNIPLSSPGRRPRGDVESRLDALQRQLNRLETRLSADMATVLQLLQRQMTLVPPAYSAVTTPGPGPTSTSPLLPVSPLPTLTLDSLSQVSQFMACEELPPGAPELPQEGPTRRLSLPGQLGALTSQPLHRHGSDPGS

CC(C)c1ccccc1
-7.95%: max response [1]
7.79%: max response [4]
inactive: outcome [2] | outcome [3] | max response [5] 6.96% | activity change % (negative = inhibition) [6] 6.43% | Potency [7] | activation [8] 0.723% | activation [9] -1.2% | Potency [10] | Potency [11] | Potency [12] | activation [13] -1.48% | max response [14] 3.38% | Potency [15] | outcome [16] | Potency [17] | max response [18] -7.17%

CSc1ccc(C=O)cc1
-1.24%: max response [4]
inactive: outcome [2] | outcome [3] | max response [5] 1.67% | activity change % (negative = inhibition) [6] 3.08% | Potency [19] | activation [9] 0.0922% | Potency [10] | Potency [11] | activation [13] 0.018% | max response [14] -3.7% | outcome [16] | Potency [17] | max response [18] -8.76%
-15.5%: max response [1]

CC(C)N=C=NC(C)C
10.7%: max response [4]
-13.3%: max response [1]
inactive: outcome [2] | outcome [3] | max response [5] 7.57% | activity change % (negative = inhibition) [6] 1.37% | Potency [7] | activation [8] 1.3% | activation [9] -0.231% | Potency [11] | Potency [12] | Potency [20] | activation [13] -2.05% | max response [14] -2.65% | Potency [15] | outcome [16] | Potency [17] | max response [18] -1%

Cc1cccc(C)c1
-8.63%: max response [4]
-8.44%: max response [1]
inactive: outcome [2] | outcome [3] | max response [5] -1.87% | activity change % (negative = inhibition) [6] 21.6% | Potency [19] | Potency [10] | Potency [11] | Potency [12] | Potency [20] | activation [13] 0.25% | max response [14] 1.06% | outcome [16] | Potency [17] | max response [18] 7.38%

C=CCCCC
-12.2%: max response [1]
-3.19%: max response [4]
inactive: outcome [2] | outcome [3] | max response [5] -7.65% | activity change % (negative = inhibition) [6] 9.97% | Potency [7] | activation [8] 0.701% | activation [9] 0.582% | Potency [12] | activation [13] 0.475% | max response [14] -2.42% | Potency [15] | outcome [16] | Potency [17] | max response [18] -4.9%

C=C(C)C(=O)OCCCCCCCCCC
inactive: outcome [2] | outcome [3] | max response [5] -3.36% | activity change % (negative = inhibition) [6] 12.3% | Potency [10] | Potency [11] | Potency [12] | Potency [20] | activation [13] -0.81% | max response [14] -0.186% | Potency [15] | outcome [16] | Potency [17] | max response [18] -0.733%
-7.57%: max response [4]
-10.3%: max response [1]

CN(C)c1cccc(O)c1
-0.228%: max response [1]
-1.21%: max response [4]
inactive: outcome [2] | outcome [3] | max response [5] 8.46% | activity change % (negative = inhibition) [6] 5.73% | activation [9] -0.862% | activation [13] 6.91% | max response [14] -3.12% | outcome [16] | Potency [17] | max response [18] -0.49%
